Records with an inconclusive call do not appear. Calls of active or inactive are those of the source. The call rests on the fitted dose curve; in most records, active means well fitted cell-killing curve with a large enough effect in the repeat runs; inconclusive means weak or mixed curves, or effect the other way; inactive means no such curve, though single readings can be large or run the other way.
assay: qHTS assay to identify small molecule antagonists of the peroxisome proliferator-activated receptor gamma (PPARg) signaling pathway - cell viability counter screen (AID 743194); conditions: PPARg-bla HEK293H viability, CellTiter-Glo luminescence, 17 h, co-treated with 50 nM rosiglitazone; series mostly up to 62.6 µM; activity change, negative = cytotoxicity: at the top concentration; further: nearly all actives have a fitted effect of over 55% in size
Text: U.S. Tox21 Program National Center for Advancing Translational Sciences [NCATS] NIH Chemical Genomics Center [NCGC] U.S. Environmental Protection Agency [EPA] National Institutes of Environmental Health Sciences [NIEHS] National Toxicology Program [NTP] U.S. Food and Drug Administration [FDA] Tox21 Assay Overview: The peroxisome proliferator-activated receptors (PPARs) are lipid-activated transcription factors of the nuclear receptor superfamily with three distinct subtypes namely PPAR alpha, PPAR delta (also called PPAR beta) and PPAR gamma (PPARg). All these subtypes heterodimerize with Retinoid X receptor (RXR) and these heterodimers regulate transcription of various genes. PPAR-gamma receptor (glitazone receptor) is involved in the regulation of glucose and lipid metabolism. To identify the compounds that activate PPAR-gamma signaling, GeneBLAzer PPAR gamma UAS-bla HEK293H cell line (Invitrogen, Carlsbad, CA, USA) containing a beta-lactamase reporter gene under the control of an Upstream Activator Sequence (UAS) was used to screen the Tox21 compound library. The cytotoxicity of the Tox21 compound library against the PPARg-bla cell line was tested in parallel by measuring the cell viability using CellTiter-Glo assay in the same wells.
Tox21 Assay Protocol Summary: PPARg-bla cells were dispensed at 3000 cells/5uL/well in 1536-well black wall/clear bottom plates using a Multidrop Combi (Thermo Fisher Scientific, Waltham, MA) dispenser. After the assay plates were incubated at 37 C and 5% CO2 for 5 h, 23 nL of compounds dissolved in DMSO, positive controls or DMSO only was transferred to the assay plate by a Pintool station (Kalypsys, San Diego, CA), followed by addition of 1ul Rosiglitazone (50 nM, final concentration in the wells). The assay plates were incubated at 37 C for 17 h, and then 1 uL of LiveBLAzerTM B/G FRET substrate was added using a Bioraptr Flying Reagent Dispenser (FRD) workstation (Beckman Coulter, Indianapolis, IN, USA). The assay plates were incubated at room temperature for 1 h and fluorescence intensity was measured by an Envision plate reader (PerkinElmer, Shelton, CT). For cell viability readout that measures cytotoxicity, 4 ul/well of CellTiter-Glo reagent was added into the assay plates using a Flying Reagent Dispenser. After 30 min incubation at room temperature, the luminescence intensity in the plates was measured using a ViewLux plate reader (PerkinElmer).
On the % scale 0 is the no-effect control and ±100 the full control effect; potency means the concentration at half of the fitted maximal effect.

Structure (SMILES) | Potency | activity change, negative = cytotoxicity
CC[C@@H]([C@H](C)O)n1ncn(-c2ccc(N3CCN(c4ccc(OC[C@@H]5CO[C@@](Cn6cncn6)(c6ccc(F)cc6F)C5)cc4)CC3)cc2)c1=O | 29.8 µM (active) | –
CN1Cc2cc(C(=O)N3CCC(C4CCNCC4)CC3)ccc2N[C@@H](CC(=O)O)C1=O | – | 21.1% (inactive)
CC(COc1ccc(C(C)(C)C)cc1)OS(=O)OCCCl (stereo not given) | – | 11% [at 81.1 µM] (inactive)
COc1cc2c(N3CCN(C(=O)Nc4ccc(OC(C)C)cc4)CC3)ncnc2cc1OCCCN1CCCCC1 | – | 0.0127% (inactive)
COc1ccc(CCC(=O)c2c(O)cc(O[C@@H]3O[C@H](CO)[C@@H](O)[C@H](O)[C@H]3O[C@@H]3O[C@@H](C)[C@H](O)[C@@H](O)[C@H]3O)cc2O)cc1O | – | 16% (inactive)
Cc1nc2ccccc2s1 | – | 13% [at 81.1 µM] (inactive)
Cc1cc(O)c(C(C)C)cc1Cl | inactive | –
CC(C)(C)C(=O)O | – | 11.6% [at 81.1 µM] (inactive)
C=CC(=O)NCOCC(C)C | – | -14.5% (inactive)
C=CC(C)=CCC=C(C)C | – | -3.86% (inactive)
C=CCOC(=O)/C=C\C(=O)OCC=C | – | -1.22% [at 81.1 µM] (inactive)
N#C[C@@H]1C[C@@H]2C[C@@H]2N1C(=O)[C@@H](N)C12CC3CC(CC(O)(C3)C1)C2 | – | -6.46% (inactive)
NC(=O)Nc1ccc(Cl)c(Cl)c1 | – | 0.415% (inactive)
CC(CCc1ccc2c(c1)OCO2)NN (stereo not given) | – | 9.74% (inactive)
Nc1nccs1 | – | 11.2% (inactive)
CC(=O)[C@H]1CC[C@H]2[C@@H]3C[C@H](C)C4=CC(=O)CC[C@]4(C)[C@H]3[C@@H](O)C[C@]12C | – | -12.7% (inactive)
CCC(C(=O)OCCOCCN(CC)CC)c1ccccc1 (stereo not given) | – | -3.51% (inactive)
CC(Cl)C(Cl)Cl (stereo not given) | – | 26% (inactive)
O=C(NCCCN1CCOCC1)c1ccc(Cl)cc1 | – | 11.4% (inactive)
CC1=C(C=O)C(C)(C)CCC1 | – | 8.32% (inactive)

Structure (SMILES) | Potency | activity change, negative = cytotoxicity
CC#N | – | 22.4% [at 81.1 µM] (inactive)
Cc1cnc(C)c(C)n1 | – | 11.7% [at 81.1 µM] (inactive)
CSc1ccc(Oc2ccc(S(N)(=O)=O)cc2CN(C)C)cc1C | – | -2.51% (inactive)
N#C/C(=C1/SC[C@@H](c2ccc(Cl)cc2Cl)S1)n1ccnc1 | – | -20.5% (inactive)
CCCCC(=O)O[C@]1(C(=O)CO)CC[C@H]2[C@@H]3CCC4=CC(=O)CC[C@]4(C)[C@H]3[C@@H](O)C[C@@]21C | – | 0.94% (inactive)
Oc1cc(O)c(Cl)cc1Cl | – | 14.9% [at 81.1 µM] (inactive)
CCOC(=O)/C=C/C(=O)O | – | 9.12% (inactive)
CCc1nn(CCCN2CCN(c3cccc(Cl)c3)CC2)c(=O)n1CCOc1ccccc1 | – | -6.17% (inactive)
COCc1c(C(C)C)nc(C(C)C)c(/C=C/[C@@H](O)C[C@@H](O)CC(=O)O)c1-c1ccc(F)cc1 | – | -1.24% (inactive)
CCCOc1ccc(S(=O)(=O)N2CCN(CC)CC2)cc1-c1nc2c(CC)n(Cc3ccccn3)nc2c(=O)[nH]1 | – | -5.22% (inactive)
CC(C)C(OC(=O)c1ccccc1)C(C)(C)COC(=O)c1ccccc1 (stereo not given) | – | -5% (inactive)
O=C(CCCCCCCCC#CI)Oc1ccccc1 | – | -0.109% (inactive)
CCOC(=O)OCC | – | 0.776% [at 81.1 µM] (inactive)
c1cc[c]([Bi]([c]2ccccc2)[c]2ccccc2)cc1 | – | 3.13% (inactive)
CC1CC(O)CC(C)(C)C1 (stereo not given) | – | -9.61% (inactive)
CC(N)CN (stereo not given) | – | 9.27% [at 81.1 µM] (inactive)
C[C@@H]1C[C@H]2[C@@H]3CCC4=CC(=O)C=C[C@]4(C)[C@@]3(F)[C@@H](O)C[C@]2(C)[C@@]1(O)C(=O)CO | – | 9.27% [at 81.1 µM] (inactive)
OC(CCCN1CCCCC1)(c1ccccc1)c1ccccc1 | – | -25.3% (inactive)
O=C(O)c1c(O)c(-c2ccccc2)nc2ccccc12 | – | 2.11% (inactive)
C[C@@H]1C[C@H]2[C@@H]3CCC4=CC(=O)C=C[C@]4(C)[C@@]3(F)[C@@H](O)C[C@]2(C)[C@H]1C(=O)CO | – | 9.05% (inactive)
